Compound activity (PubChem BioAssay)
Marburg entry inh = inhibitors of Marburg virus binding or cell entry; Potency, µM (top dose mostly 37.8 µM), for the others: top-dose activity change, negative = inhibition, actives largely listed as inhibitors; Marburg virus pseudotyped entry inhibition, cell reporter; hit rate 1.8% among 300,000; calls by dose curve; tested in HEK293 cells; also: potency is read from the fitted curve at half-maximal effect
Lassa entry inh = blocks Lassa virus binding to or entry into cells | Lassa virus pseudotype entry inhibition, cell reporter | Potency, µM (top dose mostly 37.9 µM), for inactives: at the highest dose activity change, negative = inhibition, actives largely listed as inhibitors | hit rate 1.2% among 300,000; calls by dose curve; tested in HEK293 cells; also: potency is read from the fitted curve at half-maximal effect; nearly all actives have a fitted effect of over 50% in size
HCMV antiviral = human cytomegalovirus inhibition; hit rate 4.5% among 410,000; HFF cells, HCMV-luciferase reporter, 72 h; hits give low values; activity change, negative = inhibition, % at 57.5 µM; in the data active = activity change below about -60%; inconclusive = no clear call, values can overlap the other calls; inactive = above about -39%
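Two-dose cell screen: HFF monolayers treated with compounds and infected with luciferase-expressing HCMV at 1 PFU/cell, 72 h at 37C, then lysed for luciferase measurement.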
VACV Venus inh = inhibitors of vaccinia virus (Venus reporter) | Vaccinia virus Venus reporter expression, fluorescence | hit rate 0.46% among 330,000 | Potency, µM (top dose mostly 36.5 µM), for inactives: at the top dose activity change, negative = inhibition, hits mostly inhibitors; calls by dose curve; tested in A549 cells; also: potency is read from the fitted curve at half-maximal effect; nearly all actives have a fitted effect of over 30% in size
VACV mCherry inh = inhibitors of vaccinia virus infection (mCherry reporter signal). Vaccinia virus mCherry reporter infection, fluorescence. AID 720579. hit rate 0.63% among 310,000. Potency, µM (doses to about 36.5 µM), for inactives: at the top dose activity change, negative = inhibition, usual class: inhibitors; calls by dose curve; tested in A549 cells; also: potency is read from the fitted curve at half-maximal effect; nearly all actives have a fitted effect of over 35% in size
FMDV inh = antivirals against foot and mouth disease virus; FMDV antiviral cell-based qHTS; hit rate 1.2% among 410,000; Potency, µM (highest dose often 57.9 µM), for inactives: at the highest dose activity change, negative = inhibition, actives largely listed as inhibitors; calls by dose curve; tested in HEK293T cells; also: read-out not given here; potency is read from the fitted curve at half-maximal effect; nearly all actives have a fitted effect of over 45% in size
Starred values were filed as active, the others as inactive; i = inactive; ? = inconclusive; nt = no result given; [ ] = dose if it differs, or a comment. In the library only some 6.5% were active in any assay of this set; here they are far more common. % is scaled to controls: 0 for no effect and ±100 for the full control effect.

SMILES	Marburg entry inh	Lassa entry inh	HCMV antiviral	VACV Venus inh	VACV mCherry inh	FMDV inh
Cc1ccc(N=C2N=C(N)c3ccccc32)cc1C	?	?	-63*	nt	nt	-6%
COc1ccccc1C(=O)N[C@@H]1c2ccccc2C2(CCN(Cc3cnn(C)c3C)CC2)[C@H]1O	nt	nt	nt	-4%	-21%	4%
O=[N+]([O-])c1ccc(Sc2ncc3ccccn23)nc1	nt	nt	-65*	nt	nt	-4%
COc1cc2nc(N(C)C)c(CNCCc3c[nH]c4ccccc34)cc2c(OC)c1OC	nt	nt	nt	2%	-10%	0%
Cc1cc(C)c(OCC(=O)N2CC=C(c3ccccc3)CC2)c(C)c1	nt	nt	-67*	nt	nt	0%
COc1ccc(CCCC(=O)NCc2ccccc2)cc1C	-26%	8.2µM*	-16	-27%	-23%	-23%
COc1ccc(NC(=O)Cn2c(=O)n(Cc3ccccc3)c(=O)c3oc4ccccc4c32)cc1Cl	nt	?	45	-17%	-4%	4%
Cc1ccc(NC(=O)CN2C(=O)c3ccccc3S2(=O)=O)c(C)c1	1%[46.1 µM]	-20%[46.1 µM]	3	2%	-10%	13%
O=C1N/C(=N\N=C\c2cccnc2)SC1Cc1ccc(SC(F)F)cc1 (stereo unspecified)	?	?	-85*	nt	nt	0%
O=C(C(Cl)Cl)N1CCN(Cc2ccc3c(c2)OCO3)CC1	nt	nt	-74*	nt	nt	-7%
O=C(NCc1ccccn1)Nc1cc(Cl)cc(Cl)c1	nt	nt	-24	nt	nt	2%
CCn1c(C(=O)NCc2ccc(C)cc2)cc2sc(Cl)cc21	0%[46.1 µM]	nt	?	-4%	-4%	-7%
COC(=O)c1ccc2c(c1)N(CC(=O)Nc1cccc(Cl)c1C)C(=O)c1ccccc1S2	nt	19%[46.1 µM]	-34	9%	3%	-3%
CCCNC(=O)c1ccc2nc(-c3ccccc3)c(-c3ccccc3)nc2c1	-25%	?	30	-2%	-4%	-20%
CC(C)C[C@@H](CN1CCC[C@@H]1CN1C(=S)NC[C@@H]1Cc1ccc(O)cc1)N1C[C@H](Cc2ccc(O)cc2)N(CC2CCCCCC2)C1=S	nt	nt	-100*	?	?	?
Cc1ccc(C)c(-n2c3nc(=O)[nH]c(=O)c-3cc3cc([N+](=O)[O-])ccc32)c1	?	3.2µM*	?	-8%	-21%	28µM*
COc1cc(CNn2nnnc2N)cc(Br)c1OCc1c(Cl)cccc1Cl	?	?	-70*	nt	nt	?
CCCCCCCSc1cc(OC)c(CCN(C)C)cc1OC	?	?	-26	10µM*	?	-17%
COCC(C)N1C(=O)Cc2c1nc(N)c1c(N)nc(N3CCN(c4ccccc4F)CC3)c(C#N)c21 (stereo unspecified)	16µM*	?	?	-2%	?	32µM*
O=C(Cn1ncc(Cl)c(Cl)c1=O)c1ccc2c(c1)OCCO2	?	13µM*	-81*	-26%	?	?
O=C(c1ccc(S(=O)(=O)N2CCOCC2)cc1)N1CCN(c2ccc(F)cc2)CC1	-8%	-2%	17	1%	nt	-20%
CCC(=N[C@H](CC)CO)C1=C(O)CC(C)(C)CC1=O	7%	nt	nt	nt	nt	nt
CC(C)(C)NC(=O)CN1CCN(C(=O)CCl)CC1	?	?	-63*	2.5µM*	?	?
Cc1cc(C)c(NS(=O)(=O)c2cccc3cccnc23)c(C)c1	-22%[46.1 µM]	-1%	-27	-12%	-1%	12%
Cc1c(Cl)cccc1NC(=O)c1ccc(NC(=O)N2CCSc3ncccc32)cc1	nt	-1%[46.1 µM]	0	-4%	-9%	?
SMILES	Marburg entry inh	Lassa entry inh	HCMV antiviral	VACV Venus inh	VACV mCherry inh	FMDV inh
Cc1cccc(N(CC(=O)NCCc2ccccc2)S(=O)(=O)c2ccccc2)c1C	-15%[46.1 µM]	?	-10	-7%	-23%	-13%
Cc1cc(-c2ccc(S(=O)(=O)NCc3ccccc3Cl)s2)on1	nt	20%[46.1 µM]	0	-16%	i	-4%
O=C(Cc1cc(=O)[nH][nH]1)N/N=C/c1ccccc1Cl	?	7%	10	-12%	i	-16%
O=C(COc1nsnc1N1CCOCC1)N/N=C/c1ccccc1O	?	?	39	?	22µM*	-4%
Cc1ccc2[nH]c(CSc3nnc(NC(=O)c4ccc(Cl)cc4)s3)cc(=O)c2c1	nt	-29%[46.1 µM]	9	-1%	-2%	-3%
COc1ccc(NC(=S)Nc2ccc(N(C)C(C)=O)cc2)cc1	1%[14.2 µM]	4%	-98*	3%	3%	-3%
Cc1nn(-c2ccccc2)c(N)c1Sc1ccccc1[N+](=O)[O-]	?	6.3µM*	0	-20%	-17%	?
CCCSc1nc2cc(OC)c(OC)cc2c(=N)n1CCCN1CCOCC1	14µM*	?	-25	?	?	-20%
CC1=C(C(=O)Nc2cc(Cl)ccc2C)C(c2ccccc2F)n2ncnc2N1 (stereo unspecified)	nt	-21%[46.1 µM]	1	-8%	-7%	-20%
CCCCCn1c(C(C)NC(=O)c2ccccc2)nc2ccccc21 (stereo unspecified)	-18%[46.1 µM]	20%[46.1 µM]	-9	-8%	-18%	-19%
CCN(Cc1ccc2c(c1)OCCO2)C(=O)CSc1nc(C)nc2sc(C)c(C)c12	nt	nt	-38	nt	nt	32µM*
CN1CCN(c2nc(-c3cccnc3)nc3scc(-c4ccccc4)c23)CC1	?	2%	-34	-6%	-5%	-1%
S=C(Nc1ccc(Oc2ccccc2)cc1)NC1CCCC1	22%	4%	-33	-12%	i	66%
CCOC(=O)C1CCCN(C(=O)Cn2ncc3c(C)n(Cc4ccccc4Cl)c(C)c3c2=O)C1 (stereo unspecified)	0%[46.1 µM]	0%[46.1 µM]	4	-18%	-9%	?
COc1cccc(NC(=O)N2CCc3ccccc3C2)c1	-4%[46.1 µM]	-9%[46.1 µM]	160	-20%	-14%	11%
Cn1ncc(Cl)c1C(=O)N1CCN(c2ccccc2)CC1	nt	nt	-8	nt	nt	-5%
C=CCNC(=O)c1ccc2nc(Cc3ccc(OC)cc3)oc2c1	?	5.6µM*	81	-24%	-18%	31%
COc1cccc(C(=O)Nc2ccc(-c3nc4ccccc4s3)cc2Cl)c1	nt	8%[46.1 µM]	-12	16%	24%	-19%
COc1ccc(-c2nn(-c3ccccc3)cc2C(=O)n2nnc3ccccc32)cc1	8%	5%	77	-5%	-14%	20µM*
CC1CCc2sc(C(=O)N/N=C/c3ccc(O)cc3)cc2C1 (stereo unspecified)	nt	nt	-64*	-18%	?	9%
COc1cc(NC(=O)c2ccc(C(C)(C)C)cc2)c(OC)cc1NC(=O)CN1CCCCC1	?	10µM*	?	5%	2%	?
COc1ccc(/C=N/NC(=O)c2nnn(-c3nonc3N)c2-c2cccs2)cc1OC	-1%[46.1 µM]	27%[46.1 µM]	0	-25%	i	?
